Test results taken from ChEMBL document CHEMBL3988442, “University of Dundee, Small-Polar-MMV Screening Library” (2021).
In all, about 48,000 compounds went through this assay and about 13,000 (27%) showed an effect of 50% or more. The list shows a part of the results.

tested on: Wolbachia pipientis; assay: Anti-Wolbachia Cell-Based Screen; assay type: functional; set-up: scale not given: in the data most compounds retested in dose-response had high values; conditions: 5 µM

Compound | Percent Effect [%]
O=C(NCCN1CCC(c2cccs2)CC1)c1ccccc1C(F)(F)F | 6.812
CCCc1cc(=O)[nH]c2nnc(SCC(N)=O)n12 | 23.5
Cc1nc(CCNC(=O)C2CC(=O)N(C(C)(C)C)C2)sc1C (configuration not stated) | 2.949
CCN(CCn1cccn1)Cc1nc(-c2cccc(C)c2)oc1C | -6.378
COCC(=O)NCC(Cc1cccc(F)c1)n1cccc1 (configuration not stated) | 5.07
CN(CC(=O)N1CCCC1c1noc(C2CC2)n1)S(C)(=O)=O (configuration not stated) | -4.579
COc1ccc(-c2cc(N)ccn2)c(OC)c1OC | -25.01
CN(C)S(=O)(=O)N1CCC(c2cccc(Cc3ccccc3Cl)n2)CC1 | 111.4
Cc1noc(C)c1CN1CCN(CCN(C)C)c2ncccc2C1.O=C(O)C(F)(F)F.O=C(O)C(F)(F)F.O=C(O)C(F)(F)F | 0.7067
CC(C)c1nnc(NC(=O)NCc2cccnc2NCCN(C)C)s1 | -11.78
Cc1nn(C)cc1-c1cc(C(F)F)n2nc(CCC(=O)O)nc2n1 | 110.6
O=C(c1ccnnc1)N1CC2(CCN(c3ncccn3)C2)C1 | -3.842
Cc1cc(N)nc(SC2CCCN(Cc3ccccc3)C2=O)n1 (configuration not stated) | -26.38
CCc1cc(N(C)Cc2nonc2C)nc(N2CCOCC2)n1 | -1.429
CCc1nc(CN(Cc2cccs2)CC2CCCO2)no1 (configuration not stated) | 3.529
OCCOc1ccc(NCc2cccc3[nH]ccc23)cn1 | 0.765
Cc1nc(C)n(CC2CCCN(CCCOc3ccccc3)C2)n1 (configuration not stated) | -19.22
COc1ccc(CNC[C@H]2Cn3ccnc3CO2)cn1 | -7.877
CCN(C)S(=O)(=O)N(CC)Cc1cccc(-c2ccncc2)c1 | 31.71
O=C(Cn1cccnc1=O)NC(Cc1ccsc1)c1ccccn1 (configuration not stated) | -0.3817
O=C1CCC2(CCCN(C(=O)c3ccc[nH]3)C2)CN1CCc1c[nH]cn1 (configuration not stated) | -3.691
Cc1cc(CNc2ccc3nc(C)sc3c2)no1 | 5.343
CS(=O)(=O)N1CCC2(CC1)c1ccccc1[C@@H](N1CCSCC1)[C@@H]2O | -3.022
COCCCN1CC2(CCN(C(=O)c3ncc(F)cc3F)CC2)CC1=O | 74.04
COCCN1C[C@@H](C)[C@@]2(COCCN(C(=O)c3cccs3)C2)C1.O=C(O)C(F)(F)F | 3.824
CCN1CCN(C(=O)NCc2cc[nH]n2)CC1 | 108.7

Compound | Percent Effect [%]
COCC(NC(=O)NCc1cccc(Cl)c1)c1ccco1 (configuration not stated) | 4.656
O=C(NCCn1cccc1)C1CCN(C2CCCCC2)CC1 | 3.682
Cc1noc(-c2c[nH]nc2C2CCCN2C(=O)c2ccccc2)c1C (configuration not stated) | 143.3
c1csc(-c2noc(CCCN3CCCC3Cn3cccn3)n2)c1 (configuration not stated) | -9.384
Cn1ccnc1-c1nc(NC2CCCC2)ncc1-c1cccc(F)c1 | 77.55
COCCn1nc(C(=O)N2CCCC2c2cccc(F)c2)ccc1=O (configuration not stated) | 1.762
O=C(CN1CCN(c2ncccn2)[C@@H]2CS(=O)(=O)C[C@@H]21)N1CCCCC1 | -9.163
O=C(c1ccncc1)N1CCc2c(COCC3CC3)cncc2C1 | -2.638
Cc1nc(N)cc(NCc2csc(N(C)C)n2)n1 | -17.8
CCn1cc(CN2CCCn3nc(CNC(=O)N(C)C)cc3C2)cn1 | 15.22
Cc1n[nH]c(C)c1CNC(=O)N(Cc1ccccc1)CC(C)(C)O | -20.3
O=S(=O)(Nc1cnc(N2CCOCC2)nc1)c1ccc(C(F)(F)F)cc1 | -10.38
CS(=O)(=O)N1CCC2(CC1)CC(NCc1ccccn1)c1ccccc12 (configuration not stated) | 90.85
c1ccc(OCCCNCCn2cccn2)cc1 | 7.776
Cn1ccc(NC(=O)NC2CCCN(c3ccccc3Cl)C2=O)n1 (configuration not stated) | 10.36
Cc1nc[nH]c1C(=O)N1CCC2(CC1)CN(CCN(C)C)C(=O)O2 | 0.5324
CNc1ncc(CN(C)c2nccc(CCC(F)(F)F)n2)cn1 | -7.876
Cc1ccc(NC(=O)Nc2cnc(N3CCN(C)CC3)nc2)cc1 | 130.1
CN1C(=O)CC(c2ccncc2)C12CCN(c1ncccn1)CC2.O=C(O)C(F)(F)F (configuration not stated) | -40.6
CCNC(=O)CN(CC)C(=O)c1csc(Cc2ccccc2F)n1 | 97.94
Cn1cnc2c1CCN(CC(=O)NC1CCCCNC1=O)C2 (configuration not stated) | 2.624
C=C(C)COc1cccc(C(=O)N(C)Cc2cc(CC)no2)c1 | -19.24
CN1CCC(c2cccc(Cc3ccc(F)cc3)n2)CC1 | -5.274
Cc1ccc(N2CC[C@H]3OCC[C@@]3(C(=O)N3CCCO3)C2)nn1 | 93.84
CCCn1nc2c(cc1=O)CN(CC1CCCCO1)CC2 (configuration not stated) | -1.903
Cc1ccc(N2CC[C@@]3(O)CCN(S(C)(=O)=O)C[C@H]3C2)nn1 | -14.46

Compound | Percent Effect [%]
Cc1cccc(-n2nc(CC(C)C)nc2[C@H](C)O)c1 | -4.735
CCN(CC)c1ccc2ccc(C(=O)N3CCCCO3)cn12.O=C(O)C(F)(F)F | -8.466
CCc1nccn1C1CCCN(C(=O)c2cn3cccnc3n2)C1 (configuration not stated) | -0.7445
CN(C)C(=O)C1CN(Cc2ccccc2)CCN(S(C)(=O)=O)C1 (configuration not stated) | 1.114
OC(CN1CCN(CC(F)F)CC1)c1ccc(Br)cc1 (configuration not stated) | 2.807
c1ccc(-c2nnc3ccc(N4CCC5(CCOC5)C4)nn23)cc1 (configuration not stated) | -13.9
CNc1nc(C)cc(N2CCC(C(=O)O)(n3ccc(C(C)C)n3)CC2)n1 | -25.68
CN(C)CCn1ccnc1C1CCCN(C(=O)CCc2cccnc2)C1 (configuration not stated) | -16.88
NS(=O)(=O)CCNC(=O)c1ccc(OCc2ccccc2)nc1 | 5.557
N#Cc1cccc(OCCCN2CCN(C(=O)c3ccoc3)CC2)c1 | -11.27
Cc1nc(C2CCCN2C(=O)c2cnns2)no1 (configuration not stated) | -16.56
c1ccc(-c2cc(CN3C[C@@H]4CC[C@H](C3)N(CC3CC3)C4)on2)cc1 | 2.507
Cc1cc(F)ccc1OC1(C(=O)O)CCN(Cc2cccnc2)CC1 | 3.989
COc1ccccc1CN1C(=O)O[C@@H]2CN(S(=O)(=O)N(C)C)C[C@@H]21 | -2.255
CS(=O)(=O)c1ccccc1C(=O)NCC1Cc2ccccc2O1 (configuration not stated) | -10.07
Cc1nc(N2CCOCC2)nc2c1CCN(C(=O)N1CCCC1)CC2 | 118.6
COc1ccc(Br)c(C(=O)NCC2CCN(S(=O)(=O)C3CC3)CC2)c1 | -4.78
Cn1nnn(-c2ccc(NS(=O)(=O)c3ccc(F)c(Cl)c3)cc2)c1=O | -5.508
CCS(=O)(=O)N1CCc2ccc(NC(=O)Nc3cccc(C)c3)cc21 | 127.7
Fc1cccc(CN2CCO[C@H]3[C@@H](OCc4ccccn4)CC[C@@H]32)c1 | 10.15
Cc1cc(C(=O)NCC(O)c2ccc(Cl)s2)c(C)o1 (configuration not stated) | -36.26
COCCOC[C@]1(CNC(=O)c2ccc(OC)cc2)C[C@@H](O)[C@@H](O)C1 | -0.4241
Cc1ncsc1CCN(C)C(=O)c1ccc(CN2CCCCC2)cc1 | -41.8
CCN(CC)c1ncc(CNCC2CCCn3ccnc32)s1 (configuration not stated) | 9.152
Cc1cc(N(C)Cc2ncc(-c3ccccc3C(=O)O)s2)ncn1 | 81.06
CC(C)n1ccnc1CN1CCOC(C)(C(=O)N2CCOCC2)C1 (configuration not stated) | 127.3

Compound | Percent Effect [%]
Cc1cnc(N2CCC3(C2)CN(S(=O)(=O)C2CC2)C3)nc1 | -23.78
CC(C)=CCN1CCC2(CC1)c1ccccc1[C@@H](N1CCSCC1)[C@@H]2O | 17.95
CN(CCC(F)(F)F)C(=O)[C@H]1CSCN1C(=O)OC(C)(C)C | -7.919
O=S(=O)(Cc1ccc(F)c(Cl)c1)NC(CO)c1ccco1 (configuration not stated) | -13.92
CCN1C(=O)C[C@@H]2[C@@H]1CCN2S(=O)(=O)c1ccc(OC)cc1 | 1.644
CC(C)C(=O)NCc1ccc(N(C)C)cc1 | 131.8
CN(C)C(=O)[C@@H]1CCO[C@@H]2CCN(c3ncccn3)C[C@H]21 | 1.087
COCCC(=O)NCc1ccc(-c2ccccc2C(=O)O)nc1 | 88.43
Cc1cc(C)c(C#N)c(N2CCC3(CCCN(CCO)C3=O)C2)n1 (configuration not stated) | 111.5
COc1cccc(C2CC(=O)Nc3c2c(=O)n(C)c2ncnn32)c1 (configuration not stated) | 109.5
CCOCC(O)CN1CCN(C(=O)c2ccccc2F)CC1 (configuration not stated) | 82.64
OCC1CCCCN1Cc1nc(Cc2cccc(F)c2)no1 (configuration not stated) | -3.414
Cc1nc(N)ncc1C(=O)N1CCCC(CCc2ccc(F)cc2)C1 (configuration not stated) | 102.6
COc1cc(N2C[C@H]3CN(CCN4CCCC4)C(=O)[C@H]3C2)ncn1 | -15.15
CCCc1nc(C(=O)NCCN2CCC(c3ccccc3C)C2)cs1 (configuration not stated) | -11.15
Cc1ccc(NC(=O)c2nc3c(s2)CCCN3C(=O)C2CC2)cn1.O=C(O)C(F)(F)F | 7.338
O=C(O)C(F)(F)F.O=C(c1c[nH]cn1)N1CCC(F)(F)C2(CCN(c3ncccn3)C2)C1 (configuration not stated) | 7.042
CNc1nc(C)c(C(=O)NCC(C)(C)N2CCCCC2)s1 | 51.74
CC(C)(C)OC(=O)NCC1CCCCN1Cc1cccc(C(N)=O)c1 (configuration not stated) | -2.516
CCc1nc(CCNS(=O)(=O)c2cccc(C(=O)N(C)CC)c2)cs1 | 4.281
CC(C)(C)OC(=O)NC1CCC(NC(=O)c2ccc[nH]2)CC1 (configuration not stated) | -46.12
Cc1nc(CN2CCOC(CNc3cccnn3)C2)oc1C (configuration not stated) | 3.025
Cc1cc(C2CCCN(C(=O)CCc3cscn3)C2)n[nH]1 (configuration not stated) | 93.55
Cc1ccc(Oc2cc(CN)ccn2)cc1C.Cl | 95.86
